# Compound activity deposited in PubChem by Broad Institute.
# ID4 binder – binders of human ID4 protein | P47928 | small molecule microarray, Flag-ID4 binding, fluorescence F/B | calls only | 31,000 compounds, 1.2% hits | AID 624137; call rule not given here;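 further: a binder raises fluorescence above local background on the spot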
# Target sequence (P47928 whole entry, looked up): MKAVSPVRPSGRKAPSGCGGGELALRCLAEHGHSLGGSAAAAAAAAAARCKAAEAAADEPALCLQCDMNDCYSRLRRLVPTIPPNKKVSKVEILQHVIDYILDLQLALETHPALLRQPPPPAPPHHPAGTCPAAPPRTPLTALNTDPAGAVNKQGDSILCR
# STK33 inh – blocks human STK33 kinase activity; inhibition, % at 12.5 µM; 27,000 compounds, 0.44% hits; Q9BYT3; AID 2322; ADP-Glo luminescence, MBP substrate; in the data active means inhibition above about 20%; inconclusive means no clear call, values can overlap the other calls
# p53 PUMA act – mutant p53 pathway reactivation; SW480 PUMA-promoter luciferase; activation, % at 9.98 µM; 28,000 compounds, 1.5% hits; in the data active means activation above about 52%; inconclusive means no clear call, values can overlap the other calls
# NOMO-1 viab – STK33 inhibitor candidate reducing NOMO-1 cell viability; NOMO-1 AML viability, CellTiter-Glo luminescence, 72 h; inhibition, % (test concentration not listed); 37,000 compounds, 7.5% hits; in the data active means inhibition above about 80%; inconclusive means no clear call, values can overlap the other calls
# Active calls of the source: *; i = inactive; ? = inconclusive; · = no result shown; + = active, no number. Shown is part of a subset that was picked to be rich in hits.
SMILES,ID4 binder,STK33 inh,p53 PUMA act,NOMO-1 viab
COc1ccc(S(=O)(=O)Nc2ccc3c(c2)C(=O)N([C@@H](C)CO)C[C@H](C)[C@H](CN(C)S(=O)(=O)c2c(C)noc2C)O3)cc1,i,·,-2,4
CS(=O)(=O)N(CC(=O)Nc1ccc(C(N)=O)cc1)c1cc(Cl)cc(Cl)c1,i,0,-15,36
C[C@H](CO)N1C[C@H](C)[C@H](CN(C)S(=O)(=O)c2ccccc2)Oc2c(NC(=O)C3CCCCC3)cccc2C1=O,·,·,·,26
Cc1cc(C)c(NC(=O)CN(c2cc(Cl)cc(Cl)c2)S(C)(=O)=O)c(C)c1,i,-10,0,18
Cc1cc(NC(=O)CSc2nc3ccccc3[nH]2)ccc1Cl,i,0,28,45
CCn1c(=NC(=O)c2ccc(S(=O)(=O)N(C)C)cc2)sc2ccccc21,·,·,·,87*
C[C@@H]1CN([C@@H](C)CO)C(=O)Cc2cc(NC(=O)CCCCCC(=O)Nc3ccccc3N)ccc2O[C@H]1CN(C)Cc1ccc(-c2ccccc2)cc1,·,·,-73,·
COC(=O)C1=C(C)NC2=C(C(=O)c3ccccc32)C1c1ccc(OCc2cccc([N+](=O)[O-])c2)cc1 (stereo unspecified),i,0,-11,·
C[C@@H]1CN([C@@H](C)CO)C(=O)c2cc(-c3ccc(F)cc3)cnc2O[C@@H]1CN(C)C(=O)Nc1ccccc1F,+,·,-7,·
C[C@@H]1CN([C@H](C)CO)C(=O)c2cc(NS(=O)(=O)c3ccccc3)ccc2O[C@@H]1CN(C)Cc1ccc(-c2ccccc2)cc1,·,·,·,121*
COc1ccc(-c2cc(=O)c3c(O)cc(O)cc3o2)cc1,·,25*,95*,-4
COc1cc(S(=O)(=O)n2nnc3ccccc32)c(OC)cc1Cl,+,2,6,30
COC(=O)c1ccccc1NC(=O)CSc1nc2cc3ccccc3cc2[nH]1,i,9,-7,5
Cc1ccc(S(=O)(=O)N(C)C[C@H]2Oc3c(NC(=O)NC4CCCCC4)cccc3C(=O)N([C@@H](C)CO)C[C@H]2C)cc1,·,·,·,36
Cc1noc(C)c1S(=O)(=O)Nc1ccc2c(c1)C(=O)N([C@@H](C)CO)C[C@@H](C)[C@H](CN(C)Cc1ccc(C(=O)Nc3ccccc3N)cc1)O2,·,·,·,12
Cc1ccc(CC(c2nc3ccccc3[nH]2)C(C)c2nc3ccccc3[nH]2)cc1 (stereo unspecified),i,3,-28,91*
C[C@@H]1CCCCO[C@@H](CN(C)Cc2ccc3c(c2)OCO3)[C@@H](C)CN([C@H](C)CO)C(=O)c2cc(NC(=O)Nc3ccc(C(F)(F)F)cc3)ccc2O1,·,3,·,113*
Cc1ccc(OCCSCc2nc3ccccc3[nH]2)cc1,i,0,-12,40
C[C@@H]1CCCCO[C@@H](CN(C)Cc2ccccc2)[C@@H](C)CN([C@H](C)CO)C(=O)c2cc(NS(=O)(=O)c3ccc(F)cc3)ccc2O1,·,0,·,22
Cn1c(=N)n(CCCOc2ccc(F)cc2)c2ccccc21,·,·,·,94*
COc1ccc(C2CC(=O)c3ccc(OC)cc3O2)cc1 (stereo unspecified),i,5,97*,-7
CN1CCCC(CC2c3ccccc3Sc3ccccc32)C1 (stereo unspecified),i,-6,-1,50
CC(C)NC(=O)Nc1ccc2c(c1)CC(=O)N([C@@H](C)CO)C[C@H](C)[C@@H](CN(C)S(=O)(=O)c1cn(C)cn1)O2,·,3,·,9
C[C@H](CO)N1C[C@H](C)[C@H](CN(C)C(=O)Nc2ccccc2)OCCCC[C@H](C)Oc2ccc(NC(=O)Nc3ccccc3)cc2C1=O,i,·,4,·
O=C(CCN1C(=O)c2ccccc2S1(=O)=O)NCc1ccco1,+,-2,21,-7
SMILES,ID4 binder,STK33 inh,p53 PUMA act,NOMO-1 viab
O=C1C(=O)N(Cc2ccc(Cl)c(Cl)c2)c2ccccc21,i,2,·,97*
C[C@H](CO)N1C[C@H](C)[C@@H](CN(C)Cc2ccc(Cl)c(Cl)c2)Oc2c(NC(=O)Nc3ccc(F)cc3)cccc2C1=O,·,·,·,99*
COc1ccc(NC(=O)Nc2ccc3c(c2)C(=O)N([C@@H](C)CO)C[C@H](C)[C@H](CN(C)Cc2ccc(Cl)c(Cl)c2)O3)cc1,·,-2,·,104*
C[C@@H]1CN([C@@H](C)CO)C(=O)c2cccc(NC(=O)NC3CCCCC3)c2O[C@@H]1CN(C)C(=O)Nc1ccc(C(F)(F)F)cc1,i,·,-27,94*
Cc1ccc(S(=O)(=O)Nc2cccc3c2O[C@@H](CN(C)Cc2ccc(Cl)c(Cl)c2)[C@@H](C)CN([C@H](C)CO)C3=O)cc1,·,·,·,119*
C[C@@H]1CN([C@@H](C)CO)C(=O)c2cccc(NC(=O)C3CC3)c2O[C@H]1CN(C)Cc1ccc(C(=O)Nc2ccccc2N)cc1,·,·,·,73
O=C(C[C@H]1C=C[C@@H](NC(=O)CCN2CCCCC2)[C@H](CO)O1)Nc1ccc(-c2ccccc2)cc1,i,·,·,·
C[C@@H]1CN([C@@H](C)CO)C(=O)c2cccc(NC(=O)Nc3ccccc3)c2O[C@H]1CN(C)Cc1ccc(-c2ccccc2)cc1,·,·,·,93*
COc1ccc(CC(=O)Nc2cccc(-c3nnc(-c4ccc(C)cc4)o3)c2)cc1OC,i,0,5,122*
C[C@H]1CN([C@@H](C)CO)C(=O)c2cccc(NS(=O)(=O)c3ccccc3)c2O[C@@H]1CN(C)CC1CC1,·,·,·,9
C[C@H]1CN([C@@H](C)CO)C(=O)c2cccc(NC(=O)CCCCCC(=O)Nc3ccccc3N)c2O[C@H]1CN(C)Cc1ccc(Cl)c(Cl)c1,·,·,·,120*
Cc1ccnc(SCc2cccc(C(=O)O)c2)n1,i,12,-18,1
COc1ccc(CN(C)C[C@@H]2Oc3c(NS(=O)(=O)c4ccc(Cl)cc4)cccc3C(=O)N([C@H](C)CO)C[C@@H]2C)cc1,i,·,-3,22
CC1(C)CC[C@]2(C(=O)O)CC[C@]3(C)C(=CCC4[C@@]5(C)CC[C@H](O[C@@H]6OC[C@H](O)[C@H](O)[C@H]6O)[C@@](C)(CO)C5CC[C@]43C)C2C1 (stereo partly specified),·,-8,-38,120*
COc1ccc(NC(=O)Nc2ccc3c(c2)C(=O)N([C@@H](C)CO)C[C@@H](C)[C@@H](CN(C)Cc2ccc(Cl)c(Cl)c2)O3)cc1,·,2,·,60
C[C@H]1CN([C@@H](C)CO)C(=O)c2cccc(NC(=O)Nc3ccc(C(F)(F)F)cc3)c2O[C@H]1CN(C)C(=O)Nc1ccc(C(F)(F)F)cc1,·,·,·,70
CC(C)c1cc(CN2CCN(c3ccccc3)CC2)c(O)c(CN2CCN(c3ccccc3)CC2)c1,·,·,·,65
CCn1c2ccccc2c2cc(NC(=O)CN(C)S(=O)(=O)c3ccccc3)ccc21,i,0,-7,42
C[C@@H]1CN([C@@H](C)CO)C(=O)Cc2cc(NC(=O)Nc3cccc4ccccc34)ccc2O[C@@H]1CN(C)Cc1ccncc1,i,0,-14,82*
C[C@@H]1CN([C@H](C)CO)C(=O)c2cccc(NC(=O)Nc3ccc(F)cc3)c2O[C@H]1CN(C)Cc1ccc(Cl)c(Cl)c1,·,·,·,96*
C[C@H]1CN([C@@H](C)CO)C(=O)Cc2cc(NC(=O)Nc3cccc4ccccc34)ccc2O[C@@H]1CN(C)Cc1ccc(-c2ccccc2)cc1,·,·,·,96*
O=[N+]([O-])c1ccccc1C(c1c[nH]c2ccccc12)c1c[nH]c2ccccc12,i,?,-12,26
C[C@H]1CN([C@@H](C)CO)C(=O)c2cc(/C=C/c3ccccc3)cnc2O[C@H]1CN(C)C(=O)Nc1ccccc1F,·,·,-1,·
